In paper PMC11006913:

target: HOXD13 (Homo sapiens, UniProt P35453 263-343, T313A); experiment: PBM; 200 nM protein, PBS; conditions: dsDNA, one strand shown
Sequence (P35453 263-343 T313A): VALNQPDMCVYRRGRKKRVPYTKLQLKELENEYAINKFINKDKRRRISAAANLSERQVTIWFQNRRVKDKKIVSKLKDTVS

Sequence | binding signal
CCGACCTC | 9.44 upbm affinity estimate (log intensity, higher = more binding, comparable within an allelic series)
CCGGTGGC | 9.43 upbm affinity estimate (log intensity, higher = more binding, comparable within an allelic series)
CCAGCCAG | 9.56 upbm affinity estimate (log intensity, higher = more binding, comparable within an allelic series)

target: HOXB9 (Homo sapiens, UniProt P17482 171-250, R186Q); experiment: PBM; 200 nM protein, PBS; conditions: dsDNA, one strand shown
Sequence (P17482 171-250 R186Q): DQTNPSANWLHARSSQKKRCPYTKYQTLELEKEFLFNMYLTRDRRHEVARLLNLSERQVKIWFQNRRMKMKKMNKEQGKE

Sequence | binding signal
CATGCGCC | 8.56 upbm affinity estimate (log intensity, higher = more binding, comparable within an allelic series)
CGTGCACG | 8.57 upbm affinity estimate (log intensity, higher = more binding, comparable within an allelic series)
CCAGCCAG | 8.39 upbm affinity estimate (log intensity, higher = more binding, comparable within an allelic series)

target: T1, NKX2-6 (Homo sapiens, UniProt A6NCS4 118-204, F151L); experiment: PBM; 200 nM protein, PBS; conditions: dsDNA, one strand shown
T1 sequence: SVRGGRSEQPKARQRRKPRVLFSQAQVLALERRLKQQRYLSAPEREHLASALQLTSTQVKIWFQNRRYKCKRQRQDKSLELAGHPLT

Sequence | binding signal
CCTCTTGA | 10.5 upbm affinity estimate (log intensity, higher = more binding, comparable within an allelic series)
CCTCTTAA | 10.5 upbm affinity estimate (log intensity, higher = more binding, comparable within an allelic series)
AAGTGGTC | 10.5 upbm affinity estimate (log intensity, higher = more binding, comparable within an allelic series)
TCAAGTGA | 10.5 upbm affinity estimate (log intensity, higher = more binding, comparable within an allelic series)
CTCAAGTA | 10.8 upbm affinity estimate (log intensity, higher = more binding, comparable within an allelic series)
ACTTGAGA | 10.7 upbm affinity estimate (log intensity, higher = more binding, comparable within an allelic series)
CACTTGAA | 11.4 upbm affinity estimate (log intensity, higher = more binding, comparable within an allelic series)
CTCTTAAG | 10.6 upbm affinity estimate (log intensity, higher = more binding, comparable within an allelic series)
ACACTTGA | 11.4 upbm affinity estimate (log intensity, higher = more binding, comparable within an allelic series)
AGTACTTG | 10.8 upbm affinity estimate (log intensity, higher = more binding, comparable within an allelic series)
ACACTTCA | 10.8 upbm affinity estimate (log intensity, higher = more binding, comparable within an allelic series)
GTACTTCA | 10.8 upbm affinity estimate (log intensity, higher = more binding, comparable within an allelic series)
AAGTGGAC | 10.4 upbm affinity estimate (log intensity, higher = more binding, comparable within an allelic series)
CCGACGCC | 9.35 upbm affinity estimate (log intensity, higher = more binding, comparable within an allelic series)
AAGTGCCC | 10.8 upbm affinity estimate (log intensity, higher = more binding, comparable within an allelic series)
TACTTGAA | 10.8 upbm affinity estimate (log intensity, higher = more binding, comparable within an allelic series)
CACTTCAA | 10.9 upbm affinity estimate (log intensity, higher = more binding, comparable within an allelic series)
TAAGTGTA | 10.9 upbm affinity estimate (log intensity, higher = more binding, comparable within an allelic series)
CACTTCAG | 10.8 upbm affinity estimate (log intensity, higher = more binding, comparable within an allelic series)
GTCAAGTA | 10.5 upbm affinity estimate (log intensity, higher = more binding, comparable within an allelic series)

target: MSX2 (Homo sapiens, UniProt P35548 130-214, F161Y); experiment: PBM; 200 nM protein, PBS; conditions: dsDNA, one strand shown
Sequence (P35548 130-214 F161Y): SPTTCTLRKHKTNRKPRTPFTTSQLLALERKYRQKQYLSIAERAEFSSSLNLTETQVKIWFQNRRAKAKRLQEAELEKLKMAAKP

Sequence | binding signal
CTGGCCAG | 9.83 upbm affinity estimate (log intensity, higher = more binding, comparable within an allelic series)
CACGGGCC | 9.46 upbm affinity estimate (log intensity, higher = more binding, comparable within an allelic series)
CCGGTGGC | 9.58 upbm affinity estimate (log intensity, higher = more binding, comparable within an allelic series)

target: NKX3-2 (Homo sapiens, UniProt P78367 192-278, P234S); experiment: PBM; 200 nM protein, PBS; conditions: dsDNA, one strand shown
Sequence (P78367 192-278 P234S): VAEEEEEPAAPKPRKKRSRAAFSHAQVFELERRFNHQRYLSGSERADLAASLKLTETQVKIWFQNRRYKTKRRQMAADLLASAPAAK

Sequence | binding signal
AAGTGGTC | 12.9 upbm affinity estimate (log intensity, higher = more binding, comparable within an allelic series)
AAGTGGAC | 12.7 upbm affinity estimate (log intensity, higher = more binding, comparable within an allelic series)
CCGACGCC | 10.5 upbm affinity estimate (log intensity, higher = more binding, comparable within an allelic series)
AAGTGCCC | 12.9 upbm affinity estimate (log intensity, higher = more binding, comparable within an allelic series)
CAAGTACC | 12.5 upbm affinity estimate (log intensity, higher = more binding, comparable within an allelic series)

target: NKX2-5 (Homo sapiens, UniProt P52952 125-210); experiment: PBM; 200 nM protein, PBS; conditions: dsDNA, one strand shown
Sequence (P52952 125-210): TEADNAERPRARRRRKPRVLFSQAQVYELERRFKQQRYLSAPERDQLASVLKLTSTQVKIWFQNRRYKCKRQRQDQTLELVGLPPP

Sequence | binding signal
CCTCTTGA | 12.5 upbm affinity estimate (log intensity, higher = more binding, comparable within an allelic series)
ATAATGGG | 11 upbm affinity estimate (log intensity, higher = more binding, comparable within an allelic series)
CCTCTTAA | 12.3 upbm affinity estimate (log intensity, higher = more binding, comparable within an allelic series)
AAGTGGTC | 12.6 upbm affinity estimate (log intensity, higher = more binding, comparable within an allelic series)
TCAAGTGA | 12.4 upbm affinity estimate (log intensity, higher = more binding, comparable within an allelic series)
CTCAAGTA | 12.6 upbm affinity estimate (log intensity, higher = more binding, comparable within an allelic series)
ACTTGAGA | 12.2 upbm affinity estimate (log intensity, higher = more binding, comparable within an allelic series)
CACTTGAA | 13.2 upbm affinity estimate (log intensity, higher = more binding, comparable within an allelic series)
CCGACCTC | 8.83 upbm affinity estimate (log intensity, higher = more binding, comparable within an allelic series)
CTGGCCAG | 8.9 upbm affinity estimate (log intensity, higher = more binding, comparable within an allelic series)
TACCGGTA | 8.86 upbm affinity estimate (log intensity, higher = more binding, comparable within an allelic series)
ATCGGTGG | 8.79 upbm affinity estimate (log intensity, higher = more binding, comparable within an allelic series)
CTCTTAAG | 12.3 upbm affinity estimate (log intensity, higher = more binding, comparable within an allelic series)
ACACTTGA | 12.9 upbm affinity estimate (log intensity, higher = more binding, comparable within an allelic series)
CGTGCGGC | 8.8 upbm affinity estimate (log intensity, higher = more binding, comparable within an allelic series)
AGTACTTG | 12.3 upbm affinity estimate (log intensity, higher = more binding, comparable within an allelic series)
ACACTTCA | 12.3 upbm affinity estimate (log intensity, higher = more binding, comparable within an allelic series)
ACGGCCTG | 8.81 upbm affinity estimate (log intensity, higher = more binding, comparable within an allelic series)
GTACTTCA | 12.4 upbm affinity estimate (log intensity, higher = more binding, comparable within an allelic series)
AGTCCGGG | 9.09 upbm affinity estimate (log intensity, higher = more binding, comparable within an allelic series)

Sequence | binding signal
AAGTGGAC | 12.4 upbm affinity estimate (log intensity, higher = more binding, comparable within an allelic series)
CGGTCGGC | 8.65 upbm affinity estimate (log intensity, higher = more binding, comparable within an allelic series)
CCGACGCC | 8.73 upbm affinity estimate (log intensity, higher = more binding, comparable within an allelic series)
AAGTGCCC | 12.4 upbm affinity estimate (log intensity, higher = more binding, comparable within an allelic series)
CACGGGCC | 8.71 upbm affinity estimate (log intensity, higher = more binding, comparable within an allelic series)
CATGCGCC | 8.85 upbm affinity estimate (log intensity, higher = more binding, comparable within an allelic series)
CCACTCGA | 12.2 upbm affinity estimate (log intensity, higher = more binding, comparable within an allelic series)
TACTTGAA | 12.5 upbm affinity estimate (log intensity, higher = more binding, comparable within an allelic series)
CACTTCAA | 12.4 upbm affinity estimate (log intensity, higher = more binding, comparable within an allelic series)
CGTGCACG | 8.84 upbm affinity estimate (log intensity, higher = more binding, comparable within an allelic series)
TAAGTGTA | 12.4 upbm affinity estimate (log intensity, higher = more binding, comparable within an allelic series)
CCGGTGGC | 8.93 upbm affinity estimate (log intensity, higher = more binding, comparable within an allelic series)
CCTGGGCC | 8.87 upbm affinity estimate (log intensity, higher = more binding, comparable within an allelic series)
GCGACGCC | 8.83 upbm affinity estimate (log intensity, higher = more binding, comparable within an allelic series)
CAAGTACC | 12.3 upbm affinity estimate (log intensity, higher = more binding, comparable within an allelic series)
CCAGCCAG | 8.64 upbm affinity estimate (log intensity, higher = more binding, comparable within an allelic series)
CGGTGCAG | 8.91 upbm affinity estimate (log intensity, higher = more binding, comparable within an allelic series)
CACTCGAA | 11.9 upbm affinity estimate (log intensity, higher = more binding, comparable within an allelic series)
CACTTCAG | 12.3 upbm affinity estimate (log intensity, higher = more binding, comparable within an allelic series)
GTCAAGTA | 12.2 upbm affinity estimate (log intensity, higher = more binding, comparable within an allelic series)

target: NKX3-2 (Homo sapiens, UniProt P78367 192-278); experiment: PBM; 200 nM protein, PBS; conditions: dsDNA, one strand shown
Sequence (P78367 192-278): as the sequence (P78367 192-278 P234S) above, with S43P counted along it

Sequence | binding signal
AAGTGGTC | 12.9 upbm affinity estimate (log intensity, higher = more binding, comparable within an allelic series)
AAGTGGAC | 12.8 upbm affinity estimate (log intensity, higher = more binding, comparable within an allelic series)
CCGACGCC | 10.5 upbm affinity estimate (log intensity, higher = more binding, comparable within an allelic series)
AAGTGCCC | 12.9 upbm affinity estimate (log intensity, higher = more binding, comparable within an allelic series)
CAAGTACC | 12.6 upbm affinity estimate (log intensity, higher = more binding, comparable within an allelic series)
